A selection: hits, their analogues and other compounds. The true share with any hit is near 8.7%.
AMA1 RON2 block: AMA1-RON2 (P. falciparum) interaction inhibition | Potency, µM (titrated, usually from 58.2 µM), for the others: top-dose activity change, negative = inhibition, actives largely listed as inhibitors | hit rate 0.2% among 360,000 | AlphaScreen AMA1-biotinylated RON2 peptide binding;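 also: 0% = vehicle wells and -100% = peptide control; nearly all actives have a fitted effect of over 45% in size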
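AMA1 (3D7) with his tag at 25 nM final met compounds first, then biotinylated RON2 peptide at 25 nM; detection used donor plus acceptor beads, 10 µg/mL apiece, read by AlphaScreen after 30 min at room temperature.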
Pf growth 48h: inhibits P. falciparum growth in the first generation, 48 h | Potency, µM (highest dose often 28.7 µM), without a hit: at the highest dose activity change, negative = inhibition, hits mostly inhibitors | AID 504832 | P. falciparum luciferase growth in erythrocytes, 48 h | hit rate 5.9% among 310,000
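Luciferase-expressing parasites in RBCs, 2% Hct / 0.1% parasitemia final; RPMI 1640 + 0.5% Albumax; 37 C, 5% CO2, one generation; luminescence read-out, lower signal = inhibition.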
Pf growth 96h: P. falciparum growth inhibition at 96 hour, primary screen for plastid delayed-death inhibitors | AID 504834 | P. falciparum luciferase reporter growth, 96 h | Potency, µM (doses to about 28.7 µM), for the others: at the highest dose activity change, negative = inhibition, hits mostly inhibitors | hit rate 6.9% among 320,000
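P. falciparum expressing integrated firefly luciferase grown in erythrocytes (2% hematocrit, 0.05% parasitemia final) with compounds for 96 hours at 37 C, 5% CO2. Growth inhibition read as loss of luminescence after adding luciferase detection reagent.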
VACV Venus inh: inhibitors of vaccinia virus (Venus reporter) | Vaccinia virus Venus reporter expression, fluorescence | Potency, µM (top dose mostly 36.5 µM), inactives show top-dose activity change, negative = inhibition, actives largely listed as inhibitors | hit rate 0.46% among 330,000 | AID 720580; calls by dose curve; tested in A549 cells; also: nearly all actives have a fitted effect of over 30% in size
Vaccinia mCherry: vaccinia inhibition (mCherry reporter); Vaccinia virus mCherry reporter infection, fluorescence; Potency, µM (top dose mostly 36.5 µM), inactives show at the highest dose activity change, negative = inhibition, most hits filed as inhibitors; hit rate 0.63% among 310,000; calls by dose curve; tested in A549 cells; also: nearly all actives have a fitted effect of over 35% in size
* marks the source's active call; other numbers are inactive results; i = inactive; ? = inconclusive; . = no result shown. Unless noted, calls follow the shape of the dose curve; as a rule, active = well fitted curve in the direction sought with a large enough effect; inconclusive = small, poorly fitted or top-dose-only effect, or another doubt; inactive = no such curve, though single readings can be large; an effect the other way counts as inactive or inconclusive. Unless noted, % is scaled to controls: 0 for no effect and ±100 for the full control effect; potency is read from the fitted curve at half-maximal effect.

SMILES	AMA1 RON2 block	Pf growth 48h	Pf growth 96h	VACV Venus inh	Vaccinia mCherry
Cc1cc(C)c(S(=O)(=O)Cc2ccc(Cl)cc2)c(=O)[nH]1	21%	10µM*	13%	-9%	i
N#Cc1nc(COc2ccc(Cl)cc2)oc1NCc1ccc2c(c1)OCO2	-43%	.	10µM*	-27%	-14%
COc1ccc(-n2c(Cc3cccn3C)nnc2SCC(=O)Nc2ccc(C)cc2C)cc1	-4%	?	6%	-9%	1%
Oc1c(Br)cc2oc3c(c2c1CNCc1ccccc1)CCCC3	41%	.	0.29µM*	10%	-3%
Cc1cccc(NC(=O)c2sc(-n3nc(C)c(Cc4ccc5c(c4)OCO5)c3C)nc2C)c1C	.	.	.	-13%	-13%
COc1cccc(C(=O)N2CCC(N3CCN(Cc4ccc(F)cc4)C(=O)C3=O)CC2)c1	.	.	.	2%	0%
CCOC(=O)CN1C(=O)/C(=C2\SC(=S)N(NC(=O)c3cccnc3)C2=O)c2ccccc21	13%	-1%	-2%	.	.
CCOc1ccc(Br)cc1CNCc1cccnc1	-3%	-14%	?	.	.
CCOc1ccc(C(C)NC(=O)c2cccs2)cc1OCC (stereo not drawn)	-8%	.	.	.	.
Fc1ccc(CNC(=S)NCc2ccccc2)cc1	-4%	?	?	0%	-19%
Cc1c2cnn(CC(=O)N3CCN(c4ccc(F)cc4)CC3)c(=O)c2c(C)n1Cc1ccccc1F	.	.	.	2%	1%
CC(=O)Nc1cc2c(cc1NC(=O)Cn1nc(-c3ccc4c(c3)OCCO4)ccc1=O)OCCO2	4%	.	9.3µM*	-13%	.
COC(=O)C1=C(N)Oc2cc(C)[nH]c(=O)c2C1c1cc(OC)c(OC)c(OC)c1 (stereo not drawn)	2%	10µM*	-9%	1%	-11%
COc1ccc(NC(=O)/C(Cl)=C(/Cl)S(=O)Cc2ccccc2)cn1 (stereo not drawn)	1%	15µM*	.	8.9µM*	7.1µM*
C#CCNC(=O)C1=C[C@@H](c2ccc(Br)cc2)C[C@@H](OCCCCO)O1	-5%	?	8.3µM*	-12%	-14%
CCSc1nnc(-c2cnn(-c3ccccc3)c2-n2cccc2)n1C	-4%	10µM*	.	-5%	.
C=C(Br)COC(c1ccco1)[C@H](Cc1ccccc1)NC(=O)OC(C)(C)C (stereo partly drawn)	.	.	.	-23%	-9%
CC1CC[C@@]2(OC1)OC1C(O)C3C4CC[C@H]5CC(O[C@@H]6O[C@@H](CO)[C@H](OC7OC(CO)C(O)C(OC8OCC(O)C(O)[C@H]8O)[C@@H]7O[C@@H]7OC(CO)[C@H](O)[C@@H](O[C@@H]8OC(CO)C(O)C(O)C8O)C7O)C(O)C6O)C(O)C[C@]5(C)C4CC[C@]3(C)C1C2C (stereo partly drawn)	.	.	.	8.9µM*	7.9µM*
Cc1ccc(NC(=O)NCc2cccn2Cc2ccccc2)c(C)c1	.	.	.	-9%	2%
CC(C)(c1ccccc1)c1ccc(OCC(O)CN2CCCC2)cc1 (stereo not drawn)	-1%	13µM*	-31%	?	-23%
O=[N+]([O-])c1ccc(NC(=S)NCc2ccc(F)cc2)cc1	14%	?	4.1µM*	?	?
Cc1ccc(NC(=O)Cn2c(SCc3ccc(F)cc3)nc3cccnc32)cc1F	.	.	.	-14%	-14%
NC(CCc1ccccc1)c1csc(NC(=O)NCCc2ccccc2)n1 (stereo not drawn)	58%	.	.	-16%	-12%
CCOc1cc(S(=O)(=O)N2CCCCC2)ccc1F	0%	4%	.	.	.
Cc1nc(NC(=O)c2ccco2)sc1-c1csc(Nc2ccc(Cl)cc2)n1	9%	9.3µM*	9.3µM*	?	7.9µM*
SMILES	AMA1 RON2 block	Pf growth 48h	Pf growth 96h	VACV Venus inh	Vaccinia mCherry
Cc1cccc2c(=O)[nH]c3c(-c4nc(-c5ccc(Cl)cc5)cs4)c(O)cn3c12	.	.	.	-9%	-11%
Cc1nn2c(NCCCN(C)C)c3c(nc2c1-c1ccccc1)CCC3	0%	.	10µM*	-14%	-15%
CCOC(=O)c1ccc(NC(=O)NCCc2ccccc2OC)cc1	1%	?	?	.	.
COc1cccc(F)c1C(C[N+](=O)[O-])c1c(N)n(C)c(=O)n(C)c1=O (stereo not drawn)	-2%	?	13µM*	.	.
CCOC(=O)c1ccc(NC(=O)COc2ccccc2CNC2CCCC2)cc1	19%	4.7µM*	0%	?	i
O=C(CCCOc1ccc(Cl)cc1Cl)N/N=C/c1ccccc1O	64%	?	?	?	7.1µM*
c1ccc(C(c2ccccc2)N2CCN(C(c3ccccn3)c3nnnn3C3CCCC3)CC2)cc1 (stereo not drawn)	1%	-12%	4.7µM*	7%	-9%
Cc1ccc(C)c(S(=O)(=O)N2CCN(C(C)C(=O)Nc3ccccc3-c3ccccc3)CC2)c1 (stereo not drawn)	-3%	9.3µM*	4.1µM*	-24%	-3%
Cc1cccc(N2CCn3c2nc2c3c(=O)n(C/C=C/c3ccccc3)c(=O)n2C)c1	.	.	.	-6%	-7%
Cc1cc(Cl)n2c(nc3ccccc32)c1C#N	10%	8.3µM*	?	-29%	?
O=S(=O)(NCc1csc(-c2cccnc2)n1)c1cccs1	1%	2%	?	-9%	-6%
C[N+]1(C)CCC(=C(c2ccccc2)c2ccccc2)CC1	-5%	4.1µM*	5.9µM*	-5%	i
CCCCNC(=O)c1ccc2c(c1)ncn2-c1cc(OC)ccc1OC	.	.	.	-11%	i
CCOc1ccc(CNS(=O)(=O)c2cc3c(cc2C)NC(=O)CO3)cc1OC	.	.	.	-1%	-13%
O=C(Nc1nc2ccccc2n1CCN1CCCCC1)C1CCCCC1	19%	?	?	-27%	.
CCC1CCCCN1Cc1cn2c(-c3ccc(Br)cc3)nnc2s1 (stereo not drawn)	.	.	.	3%	11%
Cc1ccc(CNC(=O)CCCCCn2c(=O)c3sccc3n(CC(=O)N3CCCCC3C)c2=O)cc1 (stereo not drawn)	.	.	.	-9%	-19%
Cc1cc(Nc2ccc(Cl)cc2)n2ncnc2n1	7%	?	32%	.	.
CN(C(=O)CSc1nc2ccc(NC(=O)c3cccs3)cc2s1)c1ccccc1	.	.	.	-12%	i
Cc1n[nH]c(=S)n1/N=C/c1ccc(OCc2ccc(Cl)cc2)cc1	70%	52%	48%	.	.
COc1ccc(N2CCN(C(=O)c3cc4c(=O)n(Cc5cccs5)ccc4nc3C)CC2)cc1	.	.	.	-13%	-9%
CC(C)c1nn2c(=O)cc(COC(=O)c3ccc(NC(=O)COc4ccccc4)cc3)nc2s1	.	.	.	-11%	-18%
